MLL AF4-AF9 inh: MLL-AF4/AF9 protein interaction inhibition; AlphaScreen, biotin-AF4 peptide binding to FLAG-AF9; inhibition, % at 10 µM; actives 0.47% (n = 350,000);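 active = every replicate reaching a set inhibition limit, whatever the replicate mean, cut at about 25% in these data; inconclusive = mean inhibition reaches that limit but some replicates miss it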;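 also: 0% = plate neutral control median and 100% = total signal loss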
PGC1a acetyl inh: PGC1a acetylation modulation, inhibitor mode. U2OS PGC1a acetylation, AlphaScreen anti-acetyl-lysine; with virally co-expressed GCN5 acetyltransferase. inhibition, % at 15.6 µM. actives 0.17% (n = 350,000);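 active = every replicate shows inhibition of at least 40%; inconclusive = mean inhibition at least 40% but some replicate below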;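 also: 0% = neutral control wells and 100% = positive control wells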
Env fusion inh: blocks HIV Env-driven cell-cell fusion; HeLa-JRFL Env/CEM21 cell fusion, luciferase; inhibition, % at 12.3 µM; actives 1.1% (n = 360,000); AID 651610;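 active = mean replicate inhibition score of at least 50 and every replicate individually at or above 50; inconclusive = only one of the two criteria met; inactive = mean below 50 and not all replicates reaching 50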;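 also: 0% = plate neutral controls and 100% = maraviroc near 300 nM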
NSD2 HMT inh: blocks human histone methyltransferase NSD2. NSD2 peptide methylation, AlphaScreen, 120 min. actives 0.54% (n = 310,000). inhibition, % at 12.5 µM. AID 743445. O96028; in the data active = inhibition above about 50%
GSIS activator: primary screen for activators of insulin secretion dependent on glucose, INS-1E cells, GLuc reporter luminescence; INS-1E GLuc reporter insulin secretion, 2-3 h; activation, % at 16.6 µM; actives 0.61% (n = 370,000); AID 743287;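 active = lowest replicate activation of at least 40%, so every replicate reaches that level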;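 also: 0% = median of neutral control wells and 100% = median of IBMX positive control wells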
Alpha artifact: AlphaScreen assay artifact in NSD2 counter-screen | AC35, µM (highest dose often 10 µM), for the others: at the highest dose activity change, negative = signal loss | AlphaScreen artifact counterscreen, preloaded methylated H4 peptide | shares compounds with NSD2 HMT inh | actives 9.4% (n = 1,500) | AID 1053174; call rule not given here
* hit, by the source's call; ? = inconclusive; . = no result shown; [ ] = another dose, or the depositor's remark. Most compounds without a hit are left out; they make up all but 2.1% or so of the library.

SMILES	MLL AF4-AF9 inh	PGC1a acetyl inh	Env fusion inh	NSD2 HMT inh	GSIS activator	Alpha artifact
N#CCOC(=O)c1sccc1-n1cccc1	.	-6.5	.	2.7	.	.
CC(C)N1C(=O)N(c2ccc(Cl)cc2)C(C)(O)CC1(C)C (centres undefined)	-2.7	-1.0	3.2	-1.3	2.6	.
O=C1c2ccccc2C2(c3ccccc3)N1CCN2C(=O)C(Cl)(Cl)Cl (centres undefined)	5.4	-8.4	-14.5	0.0	-56.7	.
CN(C)CCNS(=O)(=O)c1ccc2c3c(cccc13)C(=O)N2	2.6	1.1	-11.2	4.4	-1.2	.
CCCN(CCC)CCCNC(=S)Nc1ccc2nc(N3CCN(CC)CC3)cc(C)c2c1	18.2	-5.7	-15.4	69.7*	12.9	-10.1%
CC(=NO)c1cc(Br)c2cccc3c2c1CC3	-2.3	.	-105.3	66.1*	.	-3.3%
Cc1cc(/C=C(/C#N)c2nc3ccccc3[nH]2)c(C)n1-c1cc(C(=O)O)cc(C(=O)O)c1	-2.4	18.9	-2.7	76.2*	8.0	-5.9%
COCC(C)OC(=O)/C(C#N)=C\c1coc2ccc(C)cc2c1=O (centres undefined)	-4.9	.	8.3	50.4*	-8.9	-4.1%
Cc1ccc(Cl)cc1NC(=O)C[n+]1ccc(Cc2ccc([N+](=O)[O-])cc2)cc1	16.4	.	-2.7	84.1*	10.3	-10.5%
C[C@@H]1CN([C@H](C)CO)C(=O)c2cc(NC(=O)Nc3ccc4c(c3)OCO4)ccc2O[C@@H](C)CCCCO[C@@H]1CN(C)Cc1ccccc1	7.1	7.0	3.9[16.7 µM]	.	-18.9	.
O=C(NCCN1CCCCC1)/C(=C/c1ccco1)NC(=O)c1ccccc1	-4.0	23.9	-3.0	78.6*	6.2	-2.4%
O=C(COc1ccccc1)Nc1ccc(S(=O)(=O)N2CCCC2)cc1	-1.9	-0.5	-3.0	.	7.9	.
Cc1nc2c(=O)[nH]c(=S)[nH]c2[nH]c1=O	-8.4	1.1	15.7	83.8*	25.5	-1.8%
CCOc1ccccc1NC(=O)CCSc1nc2n[nH]c(C)c2c(=N)n1-c1ccccc1Cl	.	-8.2	-30.0	-1.0	-10.2	.
Cc1nnc(N2C(=O)C(=O)/C(=C(/O)c3ccc4c(c3)OCCO4)C2c2ccc(F)cc2)s1 (centres undefined)	-1.0	-0.1	3.6	1.8	6.9	.
CCOC(=O)C(Oc1ccc2c(-c3ccc(OC)cc3)cc(=O)oc2c1C)c1ccccc1 (centres undefined)	.	.	47.6	53.2*	.	-3.0%
CNCc1ccccc1Sc1cccc(O)c1	.	.	9.7	73.7*	5.5	-3.7%
Cc1ccc(N2C(=O)c3cccc([N+](=O)[O-])c3C2=O)cc1C	-1.0	-11.4	-2.8	44.2	15.6	.
S=C(Nc1ccc2nsnc2c1)N1CCCC1	4.6	21.0	-20.4	141.0*	-13.3	5.6%
COC(=O)c1c(NC(=O)COc2ncnc3ccccc23)sc(C)c1C	-11.0	-3.4	-4.1	-3.0	.	.
CN1c2ccc(C3=CCCCC3)cc2[C@@H]2[C@@H](CCN2C(=O)C2CCCCC2)[C@@H]1CO	?	-15.1	29.2[16.7 µM]	.	.	.
Cc1ccc(S(=O)(=O)N(C)C[C@@H]2Oc3cc(-c4cccc(F)c4)ccc3S(=O)(=O)N([C@@H](C)CO)C[C@@H]2C)cc1	-2.8	-13.1	31.0[16.7 µM]	.	3.2	.
Cc1ccc(Sc2ncccc2C(N)=O)cc1	-1.6	3.3	-89.2	106.2*	7.3	-0.7%
CCOC(=O)C1=C(C)N=c2s/c(=C/c3cccc([N+](=O)[O-])c3O)c(=O)n2C1c1cc(OC)c(OC)c(OC)c1 (centres undefined)	-1.3	2.5	-29.4	49.0	-24.1	.
Cn1cc2ccc(N)cc2n1	-0.2	5.4	7.8	87.5*	-1.5	0.5%
SMILES	MLL AF4-AF9 inh	PGC1a acetyl inh	Env fusion inh	NSD2 HMT inh	GSIS activator	Alpha artifact
CN1c2ccc(C3=CCCCC3)cc2[C@@H]2[C@@H](CCN2C(=O)C2CC2)[C@@H]1CO	?	.	.	.	-14.3	.
Cc1c(O)ccc2c(-c3ccccc3)cc(=O)oc12	-0.3	-0.9	33.5	-2.6	13.8	.
Cn1c(=O)c(-c2ccccc2)nc2ccccc21	.	-8.5	-308.8	126.5*	.	7.3%
C[C@H](CO)N1C[C@H](C)[C@H](CN(C)C(=O)C2CC2)Oc2cc(-c3ccc(F)cc3)ccc2S1(=O)=O	.	-12.4	7.2[16.7 µM]	.	-9.8	.
O=C(Nc1ccc(Cl)cc1)C1Cc2c(-c3ccccc3Oc3ccccc3)ccnc2O1 (centres undefined)	0.0	.	-14.1	-3.0	-27.5	.
N#Cc1c2nc3ccccc3nc2n2cc(NC(=O)c3ccc(F)cc3)ccc12	3.0	.	-48.1	73.4*	6.5	-4.2%
Cc1cccc(OCC(=O)Nc2ncn[nH]2)c1C	.	0.5	-8.8	98.1*	-5.7	-5.8%
O=C(CN1CCOCC1)NCCNC(=O)CN1CCOCC1	.	0.7	13.0	60.0*	-2.8	-4.0%
Cn1nc(C(=O)Nc2nc3ccccc3[nH]2)c2ccccc2c1=O	.	.	-27.3	1.6	17.4	.
CC(C)NC(=O)c1ccc(COCC(F)(F)C(F)F)cc1	.	-8.8	-80.1	-1.1	.	.
COc1cccc(CN2CCC(Oc3ccc(C(=O)N4CCCCC4)cc3)CC2)c1O	3.2	.	-2.1	57.6*	3.6	-3.7%
O=C(Nc1cc(F)ccc1F)N1CCN(c2ccnc3cc(Cl)ccc23)CC1	-5.1	-11.2	17.1	60.8*	-36.1	-0.5%
CCCCNC1=CC(=O)C(=O)c2ccccc21	-1.3	.	-4.1	140.5*	0.9	-2.5%
CCCOc1ccc(-c2c(C(=O)N/N=C/c3ccc(OC)cc3)nnn2-c2nonc2N)cc1	.	.	-10.9	-0.9	-27.5	.
O=C(NNC(=O)c1cccc(O)c1)Nc1ccc([N+](=O)[O-])cc1	-3.2	1.1	7.1	1.4	-6.4	.
Cc1ccc(NC(=O)c2cc([N+](=O)[O-])ccc2NCc2cccnc2)cc1Cl	.	.	32.7	127.3*	.	-6.6%
CCOC(=O)c1c(NC(=O)COC)sc2c1CCCC2	.	-1.8	-35.3	57.1*	.	0.5%
Cc1ccc(CSCCNC(=O)c2ccc(C)cc2)cc1	-0.6	1.9	-4.0	31.8	-9.3	.
COc1cc(-c2cc(C(=O)Nc3nc4ccccc4s3)c3ccccc3n2)cc(OC)c1OC	.	.	-5.6	-2.3	-29.3	.
CNCc1ccccc1Sc1ccc(OC)c(OC)c1	.	7.7	.	56.2*	6.6	-5.4%
Cc1cccc(C(=O)NC2CCN(C(=O)Nc3ccccc3C)CC2)c1	-9.7	-2.8	-2.3	.	5.6	.
COc1ccc(C)cc1NCc1ccc(OC)c(C)c1OC	10.0	.	-5.5	79.5*	4.5	-18.7%
CC(NC(=O)c1cccc(Br)c1)c1ccccc1 (centres undefined)	-1.6	.	13.1	96.5*	1.1	0.0%
COc1ccc(/C=N/Nc2cc(C)nc3ccccc23)cc1	16.8	.	2.0	-6.5	-15.6	.
COC(=O)c1ccc(C2SCC(=O)N2Cc2ccccc2)cc1 (centres undefined)	.	-7.6	.	-3.5	.	.
